According to PubChem BioAssay AID1566 (Sanford-Burnham Center for Chemical Genomics, 2009):
“And” between values parts separate entries of the source, which are not always exact repeats. Equal entries are not always repeated. Out of some 290,000 compounds screened, about 1,800 (0.62%) were called active. Rule as the data show it: active = inhibition above about 50%; inactive = the rest. This excerpt belongs to a sample that is enriched for actives. A structure can be active in one record and inactive in another.

Assay: inhibition of NOD2-driven NF-kB reporter – cell-based, luminescence, uHTS, HEK293 (AID 1566)
Conditions: HEK293 NOD2/NF-kB luciferase reporter, at 4 µM, stronger effect = higher value

| SMILES | inhibition |
| --- | --- |
| Cc1c(=O)n(OCc2ccccn2)c2ccccc2[n+]1[O-] | 9.3% (inactive) |
| CCOCCCNC(=O)/C(C#N)=C/c1ccc(C(=O)OC)cc1 | 15.4% (inactive) |
| CCN1CCN(C2=C(NS(=O)(=O)c3ccc(Br)cc3)C(=O)c3ccccc3C2=O)CC1 | 50.9% (active) |
| CC(=O)Nc1ccc(NC(=O)CSc2nc3nc(-c4cccs4)cc(C(F)(F)F)c3c(=O)[nH]2)cc1 | 5.7% (inactive) |
| O=C(O)c1cccc(-c2ccc(/C=C3/SC(=Nc4ccccc4)N(Cc4cccnc4)C3=O)o2)c1 | 53.1% (active) |
| Cc1ccc(C)c(S(=O)(=O)NCc2ccncc2)c1 | 22.5% (inactive) |
| C(=N\Nc1ccccn1)/c1ccc2c(c1)OCCO2 | -125% (inactive) |
| NC(=O)CSc1nnc(-c2ccccc2Br)n1-c1cccc(C(F)(F)F)c1 | 5.9% (inactive) |
| Cc1cc(C(=O)COC(=O)c2ccccc2NCCO)c(C)n1CC1CCCO1 (stereo not drawn) | -4.6% (inactive) |
| O=C(Nc1ccc(Cl)cc1)c1ccc2ncsc2c1 | -66.3% (inactive) |
| Cc1cc(NC(=O)CSc2ccc3c(c2)OCCO3)no1 | 14.9% (inactive) |
| O=C(COc1ccc(Cl)cc1Cl)Nc1ccccc1NS(=O)(=O)c1cccs1 | 25.1% (inactive) |
| CCN(CC)C(=O)C1CCN(S(=O)(=O)c2ccc3c(c2)CCCN3C(=O)C2CCC2)CC1 | 23.6% (inactive) |
| COc1ccc(N2CC(C(=O)N3CCN(c4ccccc4OC)CC3)CC2=O)cc1 (stereo not drawn) | 12.7% (inactive) |
| C=CCSc1nc2ccccc2n1Cc1nnc(-c2cccs2)o1 | 8.9% (inactive) |
| O=C(c1cc(Cl)nc2ccccc12)N(Cc1nnc(-c2ccccc2Cl)o1)C1CC1 | 14.2% (inactive) |
| O=S(=O)(c1ccc(Cl)cc1)N1CCN(S(=O)(=O)N2CCCCCC2)CC1 | -1.1% (inactive) |
| CSc1ncccc1C(=O)OCC(=O)c1cc(C)n(CC2CCCO2)c1C (stereo not drawn) | 5.9% (inactive) |
| COc1ccc2cc(/C=C3\SC(=S)NC3=O)c(N3CCOCC3)nc2c1 | 42.8% (inactive) |
| O=C(O)c1ccc(NCc2ccc3c(c2)OCO3)cc1 | 6.2% (inactive) |
| CCc1ccc(N2CN(Cc3ccco3)CNC2=S)cc1 | 4.9% (inactive) |
| Cc1ccc(CSC2=NCCN2C(=O)c2ccc(S(=O)(=O)N(C)C)cc2)cc1 | -5% (inactive) |
| CC1=C([N+](=O)[O-])C(c2ccccc2Cl)NC(=O)N1C (stereo not drawn) | 14.3% (inactive) |
| COc1ccc(OCC(=O)Nc2cccc(NC(=O)c3ccco3)c2)cc1 | 1.8% (inactive) |
| COc1ccc(S(=O)(=O)N/N=C\c2ccc3c(c2)OCO3)cc1 | 29.5% (inactive) |

| SMILES | inhibition |
| --- | --- |
| COc1ccc(NC(C)=O)cc1S(=O)(=O)NC(Cc1ccccc1)C(=O)O (stereo not drawn) | -25.7% (inactive) |
| CCCC(=O)C1=C(O)C(C(=O)OC)C(C)(C)CC1=Nc1cccc2ccccc12 (stereo not drawn) | 13.4% (inactive) |
| Cn1c(=O)c2c(-c3ccc(OC(F)F)cc3)cc(-c3ccccc3)nc2n(C)c1=O | -4.7% (inactive) |
| COc1ccc(-n2c(=O)c(CCC(=O)N(C)Cc3ccccc3C)nc3ccccc32)cc1 | 0.2% (inactive) |
| COc1ccc2[nH]c3c(N4CCN(Cc5ccc6c(c5)OCO6)CC4)ncnc3c2c1 | 3.4% (inactive) |
| Nc1cccc(Oc2ccc3c(c2)C(=O)NC3=O)c1 | -12.7% (inactive) |
| CCCCN=C1NN=C(c2ccc3c(c2)OCCO3)CS1 | -57.3% (inactive) |
| O=C(N/N=C/c1cccc(O)c1)C(=O)N1CCCCCC1 | 8.2% (inactive) |
| CNC(=O)COC(=O)c1c2c(nc3ccccc13)CCC2 | 4.8% (inactive) |
| O=C1CCCCC1Sc1nnc(-c2ccc3c(c2)OCO3)o1 (stereo not drawn) | 71.3% (active) |
| CCc1sc(NC(C)=O)nc1-c1ccccc1 | -49.5% (inactive) |
| O=C(CCC(=O)Nc1ccc(Cl)cc1Cl)N/N=C/c1ccc([N+](=O)[O-])o1 | 33.1% (inactive) |
| O=C(O)CN1C(=O)C2C3CC(C2C1=O)C1C(c2ccc(Cl)cc2)c2sc(=O)[nH]c2SC31 (stereo not drawn) | 3.8% (inactive) |
| Cc1ccc2nc(NC(=O)CSCC(=O)OCC(=O)c3ccccc3)sc2c1 | 51.5% (active) |
| Cc1ccccc1-n1cc(C(=O)c2cc(Cl)ccc2O)cc(C#N)c1=O | 1.1% (inactive) |
| Cc1ccc2nc(NC(=O)CSCc3ccccc3)sc2c1 | -2.4% (inactive) |
| CCOC(=O)C1CCCN(S(=O)(=O)c2ccc(OC)c3ccccc23)C1 (stereo not drawn) | 8.9% (inactive) |
| CC(C)CNC(=S)N1CCN(c2nc(-c3ccc(Cl)cc3)cs2)CC1 | 54.9% (active) |
| Cc1ccc(C)c(N2CCN(CC(=O)Nc3ccc([N+](=O)[O-])cc3C(=O)Nc3ccccc3F)CC2)c1 | -26.6% (inactive) |
| COC(C[C@H]1O[C@H]1[C@H](O)[C@H](C)OCc1ccccc1)OC | 9.8% (inactive) |
| O=C(NCCc1ccc(Cl)cc1)C1CCCN1C(=O)Nc1ccccc1 (stereo not drawn) | 13.4% (inactive) |
| Cc1cc(=O)[nH]c(N/N=C/c2ccc(Cl)c([N+](=O)[O-])c2)n1 | -5.5% (inactive) |
| CCc1ccc(NC(=S)N2CCC(NC(=O)c3ccccc3)CC2)cc1 | 7.4% (inactive) |
| CCCn1c(=O)c(C(=O)Nc2cnccn2)c(O)c2ccccc21 | -10.4% (inactive) |
| O=C(CSc1nc2ccccc2s1)N/N=C/c1ccccc1C(=O)O | 56.5% (active) |

| SMILES | inhibition |
| --- | --- |
| CCOC(=O)c1nc2sc3c(c2c(=O)[nH]1)CCCC3 | 55.1% (active) and 4.8% (inactive) |
| COc1ccc(C(=O)Nn2c(SCc3cccc([N+](=O)[O-])c3)nc3ccccc3c2=O)cc1 | 40.4% (inactive) |
| Cc1csc(SCc2nnc(-c3ccc(Cl)cc3)o2)n1 | -134% (inactive) |
| Cc1cc(C)nc(N(C#N)Cc2cccc([N+](=O)[O-])c2)n1 | 15.2% (inactive) |
| Cc1cccc(-n2ncc3c(N(C)C4CCCCC4)ncnc32)c1 | 72.3% (active) |
| O=C(COc1ccccc1)Nc1nc(-c2ccc(S(=O)(=O)N3CCOCC3)cc2)cs1 | 25.3% (inactive) |
| CCCn1cnnc1CNC(=O)C1CCC(=O)N(CCc2ccc(OC)cc2)C1 (stereo not drawn) | -2.5% (inactive) |
| CC(C)Cc1ccc(C(C)C(=O)Nc2ccccc2O)cc1 (stereo not drawn) | 22.9% (inactive) |
| COC(=O)Cc1cc(=O)[nH]c(Nc2nc3ccccc3o2)n1 | -8.6% (inactive) |
| O=[N+]([O-])c1cccc2ccc(/C=C/c3cccc(Br)c3)nc12 | -19% (inactive) |
| c1ccc(CNc2ncnc3ccccc23)cc1 | 55.3% (active) |
| CC(C)CCNC(=O)c1cc(S(=O)(=O)N2CCc3ccccc32)cn1C | 26.2% (inactive) |
| CCSc1nsc(NC(=O)Nc2cccc(OC)c2)n1 | 17.5% (inactive) |
| Cc1ccc(OCc2cc(C(=O)N3CCN(C)C[C@@H]3c3ccccc3)no2)cc1C | -27.5% (inactive) |
| CC1Sc2ccc(S(=O)(=O)N3CCC(C(=O)Nc4cccc(Cl)c4)CC3)cc2NC1=O (stereo not drawn) | 14.4% (inactive) |
| Cc1cccnc1NC(=O)CCNC(=O)c1ccccc1Cl | -22.7% (inactive) |
| CC1CC(C)CN(C(=O)c2nn(C)c3c2CSc2ccccc2-3)C1 (stereo not drawn) | 51.5% (active) |
| CCN(CC)C(=O)C1CCCN(Cc2ccccc2)C1 (stereo not drawn) | -6.7% (inactive) |
| CC(=O)Nc1ccc(NC(=O)C2CCC(CNS(=O)(=O)c3cccc4nsnc34)CC2)cc1 (stereo not drawn) | -8.1% (inactive) |
| O=C(CN1C(=O)c2ccccc2S1(=O)=O)c1ccc(O)c(O)c1 | 42.4% (inactive) |
| O=C(CSc1nc2ccccc2s1)N/N=C/c1ccc(C(=O)O)cc1 | 12.9% (inactive) |
| COc1ccc(C(=O)c2cnc3ccccc3c2-c2ccccc2)cc1 | 29.3% (inactive) |
| CCOC(=O)N1CCN(C(=O)C2CCCN(c3ncnc4c3nc3n4CCCCC3)C2)CC1 (stereo not drawn) | 7.5% (inactive) |
| O=C(NC1CCCCCC1)C(=S)NC1CCCCC1 | -56.5% (inactive) |
| CCOc1ncccc1C(=O)N1CCN(C(c2ccccc2)c2ccccc2)CC1 | 43.5% (inactive) |

| SMILES | inhibition |
| --- | --- |
| COc1ccc(-c2csc(N3CCN(c4cc(C)nc5ccccc45)CC3)n2)cc1OC | 70% (active) |
| Cc1ccc(NS(=O)(=O)c2c(C)nc3sccn3c2=O)cc1C | 12.9% (inactive) |
| COCCCN=C1NN=C(c2cc(C)n(Cc3ccco3)c2C)CS1 | -60.2% (inactive) |
| Cc1cccc(OCC(=O)Nc2nc3ccc([N+](=O)[O-])cc3s2)c1 | 35% (inactive) |
| OCCN(CCO)CC(O)COc1ccc(C23CC4CC(CC(C4)C2)C3)cc1 (stereo not drawn) | 51.5% (active) |
| O=C(c1ccc(S(=O)(=O)Cc2ccccc2F)c([N+](=O)[O-])c1)N1CCCCCC1 | 22.6% (inactive) |
| Cc1ccc(OCC(=O)c2cc(C)n(C3CC3)c2C)c([N+](=O)[O-])n1 | 11.3% (inactive) |
| Cc1ccc(-n2c(-c3ccccc3)c[n+]3c2CCc2ccccc2-3)c(C)c1 | 56.2% (active) |
| NS(=O)(=O)c1ccc(CCNC(=O)c2ccc3ccccc3n2)cc1 | -17.8% (inactive) |
| CCCCn1c(N)c(N(CCOC)C(=O)c2ccc(Cl)c(S(=O)(=O)N3CCCC3)c2)c(=O)[nH]c1=O | -2.8% (inactive) |
| CCCCCCN1C=CC(=C2C(=O)c3ccccc3C2=O)C=C1 | -6.6% (inactive) |
| O=C(c1ccc(Oc2ccc([N+](=O)[O-])cc2Cl)cc1)N1CCCC1 | 15.1% (inactive) |
| Cc1ccc(C(=O)NNC(=O)CCN2C(=O)C3CCCCC3C2=O)cc1 (stereo not drawn) | 11.6% (inactive) |
| CC(C)C(c1nnnn1C1CCCCC1)N1CCOCC1 (stereo not drawn) | 0.1% (inactive) |
| CC(C)(C)OC(=O)C(C)(C)O/N=C(\C(=O)O)c1csc(N)n1 | 12.5% (inactive) |
| Cc1ccc(C)c(N(C)C(=O)c2cc3c(=O)[nH]c4ccc(C)cc4c3s2)c1 | -16% (inactive) |
| CCCOc1ccc(/C=N/Nc2ccccc2[N+](=O)[O-])c(O)c1 | 42.2% (inactive) |
| COc1ccc(S(=O)(=O)N2CCN(C3CCCC(C)C3)CC2)cc1 (stereo not drawn) | -12.3% (inactive) |
| COc1ccccc1OCC(=O)NC1CCCCCC1 | 10.3% (inactive) |
| CC(C)CCOc1cccc(OCC(=O)Nc2ccncc2)c1 | 60% (active) |
| COc1cc(NC(=O)COc2ccc(Cl)cc2)ccc1-c1cc2ccccc2oc1=O | 16.1% (inactive) |
| COc1ccc(C(C)(C)C)cc1S(=O)(=O)n1ccnc1C | 9% (inactive) |
| CCOC(=O)Cc1nnc2c(Nc3ccc(Cl)cc3)nc3nonc3n12 | 14.5% (inactive) |
